HCV inh = blocks hepatitis C virus | Potency, µM (doses to about 41.8 µM), for inactives: top-dose activity change, negative = inhibition, hits mostly inhibitors | Huh7.5.1 HCVcc-Cre infection, luciferase reporter, 44 h | 3.4% of 340,000 active; note: % is set by controls: 0 for no effect and ±100 for the full control effect
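1,000 cells/well; 4 h culture; + compound; + HCVcc-Cre (~0.5 moi); 44 h; luciferase substrate, RT 15 min; read 15 sec.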
Vaccinia mCherry = inhibitors of vaccinia virus infection (mCherry reporter signal). Vaccinia virus mCherry reporter infection, fluorescence. Potency, µM (doses to about 36.5 µM), without a hit: top-dose activity change, negative = inhibition, most hits filed as inhibitors. 0.63% of 310,000 active. AID 720579; calls by dose curve; tested in A549 cells; note: % is set by controls: 0 for no effect and ±100 for the full control effect; nearly all actives have a fitted effect of over 35% in size
Vaccinia Venus = inhibitors of vaccinia virus (Venus reporter); 0.46% of 330,000 active; Vaccinia virus Venus reporter expression, fluorescence; Potency, µM (series often up to 36.5 µM), without a hit: at the top dose activity change, negative = inhibition, most hits filed as inhibitors; calls by dose curve; tested in A549 cells; note: % is set by controls: 0 for no effect and ±100 for the full control effect; nearly all actives have a fitted effect of over 30% in size
Pf growth 96h = P. falciparum growth inhibition at 96 hour, primary screen for plastid delayed-death inhibitors; P. falciparum luciferase reporter growth, 96 h; Potency, µM (titrated, usually from 28.7 µM), for inactives: at the highest dose activity change, negative = inhibition, actives largely listed as inhibitors; 6.9% of 320,000 active; note: % is set by controls: 0 for no effect and ±100 for the full control effect
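Two-generation exposure (96 h) targets delayed-death phenotype. Reporter parasites carrying integrated firefly luciferase, in red cells at 2% hematocrit and 0.05% parasitemia final, kept at 37 C, 5% CO2; luminescence loss indicates inhibition.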
NS1 function inh = influenza NS1 inhibition | Potency, µM (titrated, usually from 46.1 µM), inactives show at the highest dose activity, positive = more growth | 0.4% of 270,000 active | AID 2326; calls by dose curve; note: actives are rising curves; nearly all actives have a fitted effect of over 50% in size
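In this qHTS, NS1 from influenza A is expressed in budding yeast, where it slows growth. Cells are switched from glucose to 2% galactose medium (pH 6.0, -URA), treated with compound, and growth recovery is read at OD600.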
Pf growth 48h = inhibits P. falciparum growth in the first generation, 48 h; 5.9% of 310,000 active; Potency, µM (top dose mostly 28.7 µM), inactives show at the top dose activity change, negative = inhibition, actives largely listed as inhibitors; AID 504832; P. falciparum luciferase growth in erythrocytes, 48 h; note: % is set by controls: 0 for no effect and ±100 for the full control effect
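Read-out is firefly luciferase luminescence from an integrated reporter in P. falciparum, so falling signal marks reduced parasite growth. Infected erythrocytes were at 2% hematocrit and 0.1% parasitemia (final) in Albumax-supplemented RPMI 1640.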
* hit, by the source's call; i = inactive; u = inconclusive; x = not tested or not shown; [ ] = dose if it differs, or a comment. Shown are actives, neighbours in structure and some others; about 11% of the full set was active somewhere. Unless noted, calls come from the whole dose curve; as a rule, active = well fitted inhibition curve with a large enough effect; inconclusive = small, poorly fitted or top-dose-only effect, or another doubt; inactive = no such curve, though single readings can be large or run the other way. Potency is the fitted concentration of half-maximal effect.

SMILES	HCV inh	Vaccinia mCherry	Vaccinia Venus	Pf growth 96h	NS1 function inh	Pf growth 48h
CCOc1ccc(C(=O)CCC(=O)NN2C(=O)NC3(CCCCC3)C2=O)cc1	3%	x	x	-30%	x	-7%
Cc1nc2c(c(=O)c3ccccc3n2C)c(=O)n1-c1ccccc1	4%	-4%	-9%	u	1%	u
Cc1noc(C)c1CSCC(=O)N1CCN(c2ccc([N+](=O)[O-])cc2)CC1	11µM*	x	u	12µM*	-46%	x
O=C(Nc1cccc(S(=O)(=O)N2CCOCC2)c1)C1CCCCN1S(=O)(=O)c1ccccc1 (stereo not given)	-7%	-11%	-29%	u	x	u
O=C1CN(c2ccc(Br)cc2)C(=O)N1CC(=O)N1CCCc2ccccc21	-24%	i	-10%	u	-68%	21%
COc1cccc(C2CC(c3cccc(Br)c3)n3ncnc3N2)c1 (stereo not given)	1%	x	x	12µM*	-20%	-5%
CCN(CC(=O)Nc1cccc(S(=O)(=O)N(C)c2ccccc2)c1)Cc1cccs1	35µM*	u	-20%	u	x	u
O=C(CCCN1C(=O)/C(=C/c2cccs2)SC1=S)NNC(=O)c1cccnc1	-9%	x	x	15µM*	5%	u
COc1ccc(CCC(C)NC2CCCCCCC2)cc1 (stereo not given)	-3%	-16%	-16%	1%	9%	30%
COc1ccc(CN([C@H](CO)CC(C)C)S(=O)(=O)N(Cc2ccccc2)[C@H](CO)CC(C)C)cc1	u	u	13µM*	x	x	x
COCCC(=O)Nc1ccc2c(c1)CN(C(=O)c1ccc(CSC)o1)CC2	10µM*	6%	-23%	13µM*	3%	u
C=CCSc1nnc(CNC(=O)c2ccc(Cl)cc2)n1CC	-14%	-10%	-2%	-26%[5.75 µM]	2%	-18%
Cc1ccccc1Cn1c(Cc2ccccc2)nc2ccccc21	13%	x	x	83%	-64%	u
CCCn1nnc(NC(=O)/C=C/c2cc(Br)ccc2OC)n1	u	i	-5%	2%	x	10%
CC1CCC2(CC1)NC(=O)N(CC(=O)Nc1cccc(S(=O)(=O)N3CCCCC3)c1)C2=O (stereo not given)	25µM*	x	x	x	x	x
COc1cc(C(=O)NCCc2ncccc2C)ccc1OC1CCN(C(C)=O)CC1	18%	x	x	7%	-2%	9.3µM*
CC(=O)c1ccc(N2CCN(C(=O)c3ccc4c(=O)n(-c5ccccc5)c(=O)[nH]c4c3)CC2)cc1	u	x	x	u	-17%	10µM*
CC(C)C(C(=O)NCc1ccco1)N(C(=O)CNS(=O)(=O)c1ccccc1)C1CCCC1 (stereo not given)	10%	x	-2%	-14%	-7%	u
c1ccc(Cn2nnc3c(N4CCCCCC4)ncnc32)cc1	-24%	i	-3%	u	-130%	u
O=C(NCc1cccc(C(F)(F)F)c1)c1cc(-c2ccccc2)nn1CC1CC(c2cccnc2)=NO1 (stereo not given)	-22%	-4%	u	x	x	x
CC1=CC(C)[C@@H]2COC(c3ccc(O)cc3)[C@H]1C2C (stereo not given in full)	-6%	x	x	9.3µM*	-7%	u
Cc1ccc(-c2csc(-c3ccncc3)n2)cc1	-9%	x	x	14%	-8%	u
O=S(=O)(Nc1nc2ccccc2nc1-[n+]1cccc(N=C([O-])c2ccccc2Cl)c1)c1ccccc1	x	x	x	8.3µM*	-1%	8.3µM*
CCOC(=O)C1CCCN(C(=O)c2cc(Cl)ccc2NC(=O)C2=C(C)OCCS2)C1 (stereo not given)	7%	x	x	1%	-1%	13µM*
O=C(CSc1nc2[nH]ncc2c(=O)n1-c1ccc(Cl)c(Cl)c1)NCc1ccccc1Cl	u	-30%	-23%	u	x	u
SMILES	HCV inh	Vaccinia mCherry	Vaccinia Venus	Pf growth 96h	NS1 function inh	Pf growth 48h
O=C(NC1CC1)C1CCN(C(=O)c2ccc(Cl)cc2)CC1	6%	-7%	-9%	53%	13%	6%
Cc1nc2ncnn2c(N2CCC(C(=O)NC3CCCC3)CC2)c1Cc1ccccc1	u	x	x	45%	-1%	15µM*
CN(Cc1ccon1)C(=O)CC1C(=O)NCCN1CC(C)(C)C (stereo not given)	12%	-5%	1%	-29%	2%	3%
COc1cc(CN2C[C@@H](CO)O[C@@H](n3cnc4c(N5CCN(c6ccccc6)CC5)ncnc43)C2)cc(OC)c1OC	x	-30%	-16%	x	x	x
CCN(CC)CCSc1nnc2c3cc(C)ccc3n(Cc3ccccc3)c2n1	13µM*	i[7.34 µM]	-5%[7.34 µM]	u	-5%	u
CCOC(=O)c1cc(-c2ccccc2)sc1NC(=O)C(C)OC(=O)c1cccnc1OCC (stereo not given)	3.5µM*	-10%	-2%	35%	1%	12%
CC(Sc1ncnc2sccc12)C(=O)Nc1ccc(S(N)(=O)=O)cc1 (stereo not given)	-23%	11µM*	u	x	x	x
CCc1ccc(S(=O)(=O)Nc2ccc(O)c3ccccc23)cc1	-16%	-5%	-14%	8%	2%	9.3µM*
CC(C)(C)CC(=O)Nc1ccccc1N1CCN(c2ccc(F)cc2)CC1	0%	-18%	-16%	24%	-65%	u
CC1CCN(c2nc(-c3ccncc3)nc3ccccc23)CC1	7.1µM*	-17%	u	4.7µM*	-250%	4.1µM*
COC(=O)c1[nH]c2ccc(Br)cc2c1NC(=O)C(C)N1CCN(C2CCCCC2)CC1 (stereo not given)	-4%	x	u	2.1µM*	-14%	u
N#Cc1ccc(NC2=NS(=O)(=O)c3ccccc32)cc1	x	-9%	-11%	x	x	x
Cc1ccc(C)c(N(C(=O)CNC(=O)c2ccco2)C(C(=O)NCC2CCCO2)c2ccccc2)c1 (stereo not given)	-1%	-9%	-11%	-5%	-1%	-24%
CC1(C)SC2[C@@H](N=CN3CCCCCC3)C(=O)N2[C@H]1C(=O)O (stereo not given in full)	x	x	x	17µM*	x	u
Cn1c(=O)c2c(nc(N3CCN(c4ccccc4)CC3)n2CCCc2ccccc2)n(C)c1=O	u	x	2%	-15%	-73%	u
CC(C)(C)[C@@H]1C=C(C(=O)N2CCN(Cc3ccccc3)CC2)O[C@H](OCc2ccc(CO)cc2)C1	13%	i	-30%	15µM*	-9%	u
CCN1/C(=C2\SC(=S)N(Cc3ccccc3)C2=O)Sc2ccccc21	-4%	-12%	-11%	49%	3%	-4%
CCN(c1ccc(C)cc1)S(=O)(=O)c1nnc(NC(=O)C2CCCCC2)s1	x	-12%	-2%	x	x	x
CCn1nc(C)c(C2C(C#N)=C(N)Oc3n[nH]c(C)c32)c1C (stereo not given)	8%	i	-14%	-24%	5%	-4%
CC(OC(=O)c1cccc(Cl)c1)C(=O)NC1CCCCC1C (stereo not given)	1%	-3%	-10%	31%	9%	8%

From PubChem BioAssay
